# ± gives the standard deviation.
# Test system: MILI (PIWIL2) piRISC loaded with piRNA #1 (26 nt)
# Assay: pre-steady-state target cleavage rate (min^-1); guide: piRNA #1 5'p-UGAGGUAGUAGGUUGUAUAGUAUCCA; MIWI and MILI are mouse PIWI proteins and EfPiwi is from a freshwater sponge; tags in brackets are library labels; higher = faster piRNA-guided slicing of the target
# Conditions: auxiliary factor: 500 nM mouse GTSF1
# Procedure, shortened: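 In this Cleave-'n-Seq assay, uncleaved targets were sequenced and normalised to depth and to weakly complementary targets. They came from a transcribed, DNA-blocked target RNA library […] mixed with 1 nM active affinity-purified piRISC carrying one synthetic guide, with or without 500 nM GTSF1 partner protein, in HEPES–potassium acetate buffer at 33 °C for 0–8 or 0–960 min. After three trials were pooled and k3 was capped at 0.0001 min^-1, the pre-steady-state cleavage rate was obtained from a burst-and-steady-state fit.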
# 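Note: 1 nM active piRISC with 0.1 nM target library at 33 °C single turnover.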
row,Sequence,pre-steady-state target cleavage rate
1,GGAGUGGAUACUAUUCAACCUACUACCACA,0.093 ± 0.0098
2,GGAGACGAUACUAUACACCUACUACCUCA,0.0294 ± 0.0067
3,GGAGACCAUACUAUACAACCUAGCUACCUCA,0.0804 ± 0.012
4,GGAGACCUUUGUAUACAACCUACUACCUCA,0.0347 ± 0.0065
5,GGAGUGGAUACUAUAUAACCUACUACCUCA,0.191 ± 0.0088
6,GGAGACCUUACUAUACAACCUACAUACCUCA,0.157 ± 0.011
7,GGAGUGGAUACUAUUCAACCUACUACCUCA,0.179 ± 0.0081
8,GGAGACCUAUGUUUACAACCUACUUCCUCA,0.0114 ± 0.0056
9,GGAGACCUAUGUAUACAACCUACUACCCUCA,0.0911 ± 0.011
10,GGAGACCUAUGUAUUCAACCUACUAGCUCA,0.0092 ± 0.0033
11,GGAGACCUAUGUAAACAACCUACUACCUCA,0.0131 ± 0.0032
12,GGAGACCUAUGUUUACAACCUACUACGUCA,0.00415 ± 0.0018
13,GGAGUGCAUACUAUACUACCUACUACCUCA,0.161 ± 0.0089
14,GGAGACCUAUGAUUACAUCCAACUACCUCA,0.00328 ± 0.003
15,GGAGACGAUACUCAUACAACCUACUACCUCA,0.198 ± 0.02
16,GGAGACCUAACUAUACAACCUACUACACUCA,0.168 ± 0.028
17,GGAGACCUAUGAAUACAACCUACUCCCUCA,0.00391 ± 0.0022
18,GGAGACCAUACUAUACAACCUACUACCUA,0.125 ± 0.016
19,GGAGACCUAUCUUUACAUCCUACUACCUCA,0.104 ± 0.013
20,GGAGACCUAUCUAUAGAUCCUACUACCUCA,0.144 ± 0.017

row,Sequence,pre-steady-state target cleavage rate
1,GGAGACCUAUGAAUACAUCCUACUACGUCA,0.00336 ± 0.0019
2,GGAGACCUAACAAUACAACCUAGUACCUCA,0.00888 ± 0.0052
3,GGAGACCUAUGAUUACAACCUACUACCUAA,0.00444 ± 0.003
4,GGAGACCUAUGAUAACAACCUAUCUACCUCA,0.00737 ± 0.0021
5,GGAGACCAAACUAUAGAACCUACUACCUCA,0.13 ± 0.028
6,GGAGAUGAUACUAUACAACCUACUACCUCA,0.198 ± 0.013
7,GGAGACCUAACUAUACAUCCUACUACCACA,0.251 ± 0.046
8,GGAGACCUAUCUAUACAACCUACUACCUAA,0.0733 ± 0.0096
9,GGAGACCUUACUAUUCAACCUACUACCACA,0.161 ± 0.016
10,GGAGACCUAUGAUUACAAGCUAGUACCUCA,0.0146 ± 0.006
11,GGAGACCUAUCUAUACAACCUAACUACCUCA,0.00833 ± 0.0023
12,GGAGACCUAUGAUAUGUUGCUACUACCUUA,< 0.0001
13,GGAGACCUAUGAUAACAACCUAAUACCUCA,0.00414 ± 0.0023
14,GGAGACCUAAGUAUACAACGUACUACCUCA,0.0111 ± 0.0021
15,GGAGACCUAUGUAUACUACCUACUACGUCA,0.0155 ± 0.0032
16,GGAGACCUAUGAUAUGAACCUACUACGUGA,< 0.0001
17,GGAGACCUAUGAUAUGUACGUACUACCUGA,< 0.0001
18,GGAGACCUAUGAAUACAACCUACUACCUAA,0.00505 ± 0.0032
19,GGAGACCUAUGUUUACAUCCUACUACCUCA,0.0197 ± 0.0031
20,GGAGACGAUUCUAUACAACCUACUUCCUCA,0.0941 ± 0.016
